S1P2 antag: blocks the human S1P2 receptor; O95136; cell-based S1P2 antagonist assay, inhibition at 5 uM; inhibition, % at 5 µM; 97,000 tested, 0.21% active; AID 736; in the data active = inhibition above about 45%;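 also: CRE beta-lactamase reporter cells expressing human S1P2 stimulated with S1P; 0% = agonist at EC80 alone and 100% = agonist plus reference antagonist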
Target sequence (O95136 whole entry, looked up): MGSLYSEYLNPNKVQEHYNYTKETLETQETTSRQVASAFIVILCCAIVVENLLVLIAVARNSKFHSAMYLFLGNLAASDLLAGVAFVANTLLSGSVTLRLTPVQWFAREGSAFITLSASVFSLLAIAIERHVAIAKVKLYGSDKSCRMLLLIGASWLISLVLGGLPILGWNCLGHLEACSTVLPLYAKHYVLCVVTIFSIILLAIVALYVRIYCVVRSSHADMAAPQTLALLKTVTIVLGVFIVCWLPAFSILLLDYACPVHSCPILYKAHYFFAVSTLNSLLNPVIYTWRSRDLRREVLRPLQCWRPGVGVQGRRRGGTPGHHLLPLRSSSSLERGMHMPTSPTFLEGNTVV
S1P2 agonist: agonists of human S1P2 receptor; O95136; activation, % at 4.5 µM; S1P2-expressing cell line, agonist reporter read-out; 97,000 tested, 0.46% active; in the data active = activation above about 16%;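 also: 0% = vehicle low control and 100% = maximal reference agonist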
GALR2 agonist: activates the human galanin receptor 2 | AID 803 | GALR2-expressing cells, agonist activation read-out | 140,000 tested, 0.48% active | O43603 | activation, % (no concentration beside the values); in the data active = activation above about 5%, passing the limit was not always enough;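 also: 0% = vehicle buffer wells and 100% = reference agonist at full effect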
F-actin modifier: modifiers of cytoskeleton assembly; HUVEC TNFa F-actin phalloidin imaging, high content; 91,000 tested, 0.18% active; inhibition, % at 2 µM;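 active = inhibition above the batch mean plus 3 SD and confirmed as a hit by visual image inspection, cut at about 30% in these data, passing the limit was not always enough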
GALR2 antag: blocks the human galanin receptor 2; O43603; GALR2-expressing cells, antagonist mode; inhibition, % at 4 µM; 140,000 tested, 0.39% active; AID 828; in the data active = inhibition above about 27%;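 also: cells stimulated with galanin 1-16 at roughly its EC80; 0% = agonist challenge control and 100% = basal control without agonist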
GALR2 ag confirm: confirmation of human galanin receptor 2 (GALR2) agonists; shares compounds with GALR2 agonist; GALR2-expressing cells, agonist activation; activation, % at 5.6 µM; 460 tested, 10% active; in the data active = activation above about 8.4%;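 also: 0% = buffer-only vehicle wells and 100% = full reference agonist response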
BLA act counter: activates beta-lactamase reporter in GALR2 agonist counterscreen; shares compounds with GALR2 agonist; CHO NFAT-bla reporter, beta-lactamase FRET activation; activation, % at 5.6 µM; 460 tested, 10% active; AID 865;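 active = activation above the screen-wide mean activation plus 3 SD, cut at about 8% in these data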;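 also: 0% = DMSO with PBS wells and 100% = thapsigargin positive control wells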
Numbers without * were called inactive; · = no result given. Shown are actives, neighbours in structure and some others; about 1.3% of the full set was active somewhere.

SMILES	S1P2 antag	S1P2 agonist	GALR2 agonist	F-actin modifier	GALR2 antag	GALR2 ag confirm	BLA act counter
CCOCC(=O)Nc1nnc(COC)s1	1	-4	0	6	-2	·	·
O=C(Nc1cccc(C(F)(F)F)c1)c1cc(-c2ccc(F)cc2)on1	6	-7	9	·	1	0	-2
O=C(CO/N=C/c1ccccc1O)N1CCc2ccccc21	·	·	4	·	-10	·	·
N#C/C(=C\c1ccc(OC(=O)c2cccs2)cc1)c1nc2ccccc2[nH]1	·	·	-2	·	-8	·	·
COC(=O)c1cc(OC)c(OC)cc1NC(=O)c1ccco1	·	·	0	·	-2	·	·
CCOc1ccc(Nc2nc(Cc3nnc(SCC(=O)NCc4ccco4)n3CC)cs2)cc1	-11	-6	12*	·	-17	12*	27*
CCOC(=O)c1ccc(-c2ccc(/C=C(\C#N)C(=O)NCc3cccs3)o2)cc1	·	·	9.3*	·	0	9.4*	8.7*
Cc1ccccc1NC1=CC(=O)CC(C)(C)C1	-5	-4	-3	0	7	·	·
CCC(=O)Nc1c(C#N)c2nc3ccccc3nc2n1C1CCCCC1	-13	1	0	6	-3	·	·
CCC(=O)NNc1ncnc2ccccc12	·	·	-2	·	-3	·	·
Cc1ccc(Cn2c(=O)cc(C(=O)O)c3ccccc32)cc1	13	-5	0	-12	-6	·	·
Cc1cc(Cl)ccc1OCCCC(=O)N/N=C/c1cccc([N+](=O)[O-])c1	·	·	0	·	-3	·	·
COc1ccc(CCN2CCC(Nc3nc4ccccc4n3Cc3ccc(F)cc3)CC2)cc1	·	·	25*	·	2	18*	3
Cc1ccc(OCc2cn3cccnc3n2)cc1	·	·	-1	·	5	·	·
Cc1ccc(NC(=O)Cn2c(/C=C/c3ccccc3)nc3ccccc32)cc1C	-5	-5	8	-2	3	6	7
O=S(=O)(c1cccc(C(F)(F)F)c1)N1CCN(c2ccccc2)CC1	1	-3	12*	13	-9	-1	-3
CC1CCN(c2ccccc2NC(=S)NC(=O)c2ccc(-c3cccc([N+](=O)[O-])c3)o2)CC1	9	-3	21*	0	8	-1	-1
O=C(NC1CCCCC1)C(c1ccc(Cl)cc1)N1CCC2(CC1)OCCO2 (stereo unspecified)	0	-2	11*	-5	-9	-1	-3
COc1ccccc1[C@@H]1C(c2cccc(Cl)c2)=NN(c2ccccc2)[C@H]1C(=O)N1CCOC1=O	·	·	30*	·	8	13*	22*
CCC(=O)c1ccc(N2CCN(C(=O)COc3ccc(F)cc3)CC2)c(F)c1	10	-5	0	-27	4	·	·
NS(=O)(=O)c1ccc(N2N=C(c3ccccc3)CC2c2ccc(F)cc2)cc1 (stereo unspecified)	-6	5	20*	12	-10	5	11*
COCCNC(=O)CCc1c(C)nc2c(-c3ccc(F)cc3)c(C)nn2c1C	4	-3	42*	8	-11	0	-1
Cc1ccc(OCc2nnc(SCC(=O)NCc3ccco3)n2C)cc1	-11	-4	-1	-1	-4	·	·
O=S(=O)(c1cccc2ccccc12)n1nnc2ccccc21	-14	-4	94*	-7	-14	-1	-2
O=C(COc1cccnc1[N+](=O)[O-])Nc1cccc(S(=O)(=O)N2CCCCC2)c1	·	·	-1	·	1	·	·
SMILES	S1P2 antag	S1P2 agonist	GALR2 agonist	F-actin modifier	GALR2 antag	GALR2 ag confirm	BLA act counter
COc1ccc(C(=O)C(CCCCC(CN(C)C)C(=O)c2ccc(OC)cc2)CN(C)C)cc1 (stereo unspecified)	11	-1	-3	-68	7	·	·
O=C(CC12CC3CC(CC(C3)C1)C2)Nc1cccc2ncccc12	-7	-3	23*	13	-8	0	-1
COc1ccc(N(C(=O)Cc2cccs2)C(C(=O)NC2CCCCC2)c2cccn2C)cc1OC (stereo unspecified)	-22	-10	-2	-9	-15	·	·
CCN(CC)C(c1ccc(F)cc1)c1nnnn1C1CCCCC1 (stereo unspecified)	-18	-7	9.8*	-7	-1	0	-1
Cc1nn(C)c(C)c1/C=N/NC(=O)CCn1cc([N+](=O)[O-])cn1	·	·	92*	·	-5	-1	-1
O=c1c(Cl)c(N/N=C/c2ccc(Cl)cc2)cnn1-c1ccccc1	·	·	2	·	-5	·	·
O=C(Nc1cccc2ncccc12)C12CC3CC(CC(C3)C1)C2	-9	-4	0	-1	-14	·	·
O=C1OCCN1C(=O)[C@H]1[C@H](c2ccc(Cl)cc2)C(c2cccc(Cl)c2)=NN1c1ccccc1	·	·	23*	·	-1	10*	19*
CCNC(=O)NC(=O)COC(=O)CCCSc1nc2ccccc2s1	·	·	0	·	-4	·	·
Cc1cc(C)c(NC(=O)CCCC(=O)O)c(Cl)c1	9	-2	13*	·	-2	-1	-2
Cc1cccc(C2=NN(c3ccc(Br)cc3)[C@@H](C(=O)N3CCOC3=O)[C@@H]2c2ccc(F)cc2)c1	·	·	9.8*	·	7	5	8
COCc1nnc(NC(=O)C(C)C)s1	-9	3	136*	-3	-1	-1	0
NC(=O)CC[C@@H]1NC(=O)[C@@H]2CCCN2C(=O)c2cc([N+](=O)[O-])cc(I)c2NCCC[C@@H](C(N)=O)NC1=O	·	·	-1	·	-6	·	·
Fc1c(F)c(C(F)(F)F)c(F)c(F)c1N/N=C\c1cccs1	5	0	31*	-7	1	7	6
CCC(=O)N1CCc2cc(S(=O)(=O)NC(Cc3ccccc3)C(=O)NC3CCCCC3)ccc21 (stereo unspecified)	·	·	-2	·	17	·	·
COc1ccc2cc(-c3cc(C(=O)OCC(=O)NC4CCS(=O)(=O)C4)c4ccccc4n3)ccc2c1 (stereo unspecified)	·	·	11*	·	14	14*	25*
Cc1cccc(C2=NC(C(F)(F)F)(C(F)(F)F)c3c(n(-c4ccc(F)cc4)c(=O)[nH]c3=O)N2)c1	·	·	-2	·	0	·	·
Cc1cc(Nc2ccc(Cl)cc2)nc(NCc2ccccc2)n1	·	·	3	·	12	·	·
O=C(COC(=O)c1cc(-c2cccc3ccccc23)nc2ccccc12)NC1CCS(=O)(=O)C1 (stereo unspecified)	·	·	0	·	7	·	·
CN1CCN(C(=S)NC(=O)/C=C/c2cccc3ccccc23)CC1	-6	-1	22*	22	11	0	-4
